Compounds with a hit are over-represented: about 3% of the library has one in this group of screens.
SENP8 block-1: SENP8 (human) protease inhibition; inhibition, % at 20 µM; recombinant SENP8, Nedd8 substrate fluorescence; 360,000 tested, 0.64% active; Q96LD8; in the data active = inhibition mostly above about 40%, no sharp cut-off; inactive = mostly below about 27%
Target sequence (Q96LD8 whole entry, looked up): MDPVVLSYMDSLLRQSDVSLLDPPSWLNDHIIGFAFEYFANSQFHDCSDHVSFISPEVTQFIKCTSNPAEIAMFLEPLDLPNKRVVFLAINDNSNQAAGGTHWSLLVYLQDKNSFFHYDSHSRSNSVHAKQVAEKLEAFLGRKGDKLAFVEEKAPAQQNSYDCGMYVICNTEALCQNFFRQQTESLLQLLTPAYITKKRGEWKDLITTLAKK
SENP8 block-2: inhibitors of human SENP8 protease; Q96LD8; purified SENP8, Z-RLRGG-aminoluciferin cleavage, luminescence; inhibition, % at 10 µM; 330,000 tested, 1.2% active; AID 2540; in the data active = inhibition above about 50%
TRAIL sens C8: caspase-8 TRAIL sensitization. NB7+C8 cells + TRAIL, ATPlite viability luminescence. inhibition (viability loss, TRAIL sensitization), % at 10 µM. 360,000 tested, 1% active. AID 624354;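 active = compounds causing at least 50% loss of cell viability in the single-dose screen, relative to plate controls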
PPC-1+TRAIL kill: PPC-1 cancer cell killing with TRAIL present. PPC-1 cells + TRAIL, ATPLite viability luminescence. cell killing (% activity), % at 4 µM or 5 µM. 220,000 tested, 0.41% active;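 active = cell killing above 50% in the first pass at 4 µM, then a duplicate retest at 5 µM averaging 50% or more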;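 note: plate controls were cells with TRAIL plus DMSO for no effect and medium-only wells lacking cells for full effect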
SENP7 block: SENP7 protease inhibition; recombinant SENP7, Z-RLRGG-aminoluciferin luminescence, 40 min; 330,000 tested, 1.5% active; AID 434973; inhibition, % at 5 µM;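 active = inhibition above about 50% at the single test dose, limit read from the data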;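 note: plate controls were DMSO with enzyme for no effect and no enzyme buffer wells for full effect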
SENP6 inh: SENP6 protease inhibition; Q9GZR1; inhibition, % at 10 µM; 330,000 tested, 1.8% active; Recombinant SENP6 catalytic domain, aminoluciferin luminescence; AID 2599;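 active = inhibition above about 50% at the single tested dose, limit read from the data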;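 note: plate controls were DMSO wells with enzyme for no effect and DMSO wells lacking enzyme for full effect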
SENP8 confirm: confirmation of human SENP8 protease inhibitors; shares compounds with SENP7 block; Recombinant SENP8, Z-RLRGG-aminoluciferin luminescence, 60 min; inhibition, % at 12.5 µM; 6,200 tested, 40% active;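 active = mean inhibition across replicates above about 50%, limit read from the data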
SENP6 conf: human SENP6 inhibition, confirmed; inhibition, % at 12.5 µM; 6,200 tested, 58% active; AID 488915; recombinant SENP6, Z-RLRGG-aminoluciferin luminescence; shares compounds with SENP7 block
SENP7 confirm: confirmation of human SENP7 protease inhibitors; shares compounds with SENP7 block; recombinant SENP7, Z-RLRGG-aminoluciferin luminescence, 40 min; inhibition, % at 12.5 µM; 6,200 tested, 69% active
Casp3 select: inhibits human caspase-3 in SENP selectivity test; inhibition, % at 12.5 µM; 6,200 tested, 60% active; purified caspase-3, Z-DEVD-aminoluciferin luminescence, 60 min; AID 488918; shares compounds with SENP7 block;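 active = mean inhibition above about 50%, limit read from the data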;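 note: plate controls were enzyme with DMSO for no effect and wells without caspase-3 for full effect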
Target sequence (P42574 28-227 limits assumed): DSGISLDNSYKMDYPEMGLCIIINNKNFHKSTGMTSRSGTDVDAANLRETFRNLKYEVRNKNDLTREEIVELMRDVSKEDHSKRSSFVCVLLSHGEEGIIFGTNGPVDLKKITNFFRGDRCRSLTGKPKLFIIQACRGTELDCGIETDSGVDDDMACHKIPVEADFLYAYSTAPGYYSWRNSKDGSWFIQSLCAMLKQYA
Luc interf: counter-screen for SENP inhibitors: luminescence interference; shares compounds with SENP7 block; Pre-incubated SENP8/Z-RLRGG-aminoluciferin, luciferase luminescence interference; inhibition, % at 12.5 µM; 6,200 tested, 39% active; AID 488919;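 active = mean inhibition above about 50% when retested at one dose, limit read from the data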;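 note: plate controls were DMSO wells with completed reaction for no effect and substrate without enzyme for full effect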
* = called active by the depositor.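 Rule for the calls, unless noted: active = mean inhibition above about 50% in the one-dose retest (limit read from the data); inactive = the rest.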

`COC(=O)[C@@H](Cc1c[nH]c2ccccc12)NC(=O)CCC(=O)c1ccc(Br)cc1` gave SENP8 block-1 14.7, SENP8 block-2 -3.3, TRAIL sens C8 -13.6, SENP7 block -1.3 and SENP6 inh -7.6.
For COc1ccc(/C=N/NC(=O)c2nn(-c3ccc(C)c(C)c3)c(=O)c3ccccc23)cc1 the results were SENP8 block-1 -10.7, SENP8 block-2 -7.7, TRAIL sens C8 8.8, PPC-1+TRAIL kill 23.4, SENP7 block -3.5 and SENP6 inh -7.4.
`Cc1cccc(NC(=O)c2cc3c(s2)-c2c(C)cccc2OC3)n1` gave SENP8 block-1 -406.1, SENP8 block-2 39.7, TRAIL sens C8 -0.4, PPC-1+TRAIL kill 4.8, SENP7 block 86.4*, SENP6 inh 18.0, SENP8 confirm 3.9, SENP6 conf 6.6, SENP7 confirm 5.5, Casp3 select 13.9 and Luc interf 10.8.
`Cc1ccc(-n2ncc(Br)c(Br)c2=O)cc1` gave SENP8 block-1 -5.0, TRAIL sens C8 1.1 and PPC-1+TRAIL kill 20.5.
For Clc1ccccc1/C=C/c1nc(-c2cccnc2)no1 the results were SENP8 block-1 6.4, SENP8 block-2 69.4*, TRAIL sens C8 12.6, PPC-1+TRAIL kill 14.3, SENP7 block 76.7*, SENP6 inh 88.4*, SENP8 confirm 56.2*, SENP6 conf 68.5*, SENP7 confirm 89.0*, Casp3 select 56.1* and Luc interf 12.2.
`CSCCC(C(=O)Nc1c(C)cccc1C)n1c(COc2ccc(C)cc2)nc2ccccc21` (centres undefined) gave SENP8 block-1 30.2 and TRAIL sens C8 12.9.
O=[N+]([O-])c1ccc2nc(C(O)C(O)c3nc4ccc([N+](=O)[O-])cc4[nH]3)[nH]c2c1 (centres undefined) was read as SENP8 block-1 10.6, SENP8 block-2 -0.2, TRAIL sens C8 0.2, SENP7 block 6.1 and SENP6 inh 11.7.
For Oc1ccccc1-c1cc(-c2ccc3c(c2)OCCO3)n[nH]1 the results were SENP8 block-1 11.5, SENP8 block-2 94.6*, TRAIL sens C8 52.6*, PPC-1+TRAIL kill 42.8, SENP7 block 1.4, SENP6 inh 97.3*, SENP8 confirm 97.3*, SENP6 conf 99.1*, SENP7 confirm 102.6*, Casp3 select 91.7* and Luc interf 68.3*.
Screening Cc1ccc(OCc2nc(-c3cccs3)no2)c([N+](=O)[O-])c1 returned SENP8 block-1 7.5, SENP8 block-2 37.1, TRAIL sens C8 37.6, PPC-1+TRAIL kill 44.1, SENP7 block 52.7*, SENP6 inh -22.7, SENP8 confirm 66.5*, SENP6 conf 65.4*, SENP7 confirm 80.1*, Casp3 select 44.8 and Luc interf 9.3.
Screening CCCCNC(=O)C(NC(=O)c1cnc(C)cn1)C(=O)c1ccccc1 (centres undefined) returned SENP8 block-1 19.9 and TRAIL sens C8 -1.8.
O=C(Nc1cccnc1)c1ccc(Oc2ccccc2)cc1 was read as SENP8 block-1 31.1, SENP8 block-2 78.3*, TRAIL sens C8 29.2, PPC-1+TRAIL kill 14.2, SENP7 block 89.0*, SENP6 inh 90.4*, SENP8 confirm 85.0*, SENP6 conf 87.6*, SENP7 confirm 98.4*, Casp3 select 85.2* and Luc interf 70.2*.
Screening Cn1nccc1C(=O)Nc1cccc(S(=O)(=O)N2CCOCC2)c1 returned SENP8 block-1 1.0, SENP8 block-2 -7.6, TRAIL sens C8 -15.4, SENP7 block 4.1 and SENP6 inh 1.8.
